Rows were chosen to be rich in hits. Some 3.1% of all compounds tested hit in one or more screens of this group.
RAD54 branch – blocks human RAD54 Holliday junction branch migration. hit rate 0.14% among 360,000. Q92698. FAM/BHQ fluorescence. inhibition, % at 10.4 µM;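 active = mean normalized replicate activity at least 40 and at least half of replicates scoring 40 or more; inconclusive = only one of the two criteria met; inactive = mean below 40 and under half of replicates reaching 40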;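 note: 0% = median of neutral control wells and 100% = median of positive control wells; inhibitors cause a drop in the FAM fluorescence signal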
AF4-AF9 inh – MLL-AF4/AF9 protein interaction inhibition; AID 651704; hit rate 0.47% among 350,000; inhibition, % at 10 µM; AlphaScreen, biotin-AF4 peptide binding to FLAG-AF9;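 active = every replicate reaching a set inhibition limit, whatever the replicate mean, cut at about 25% in these data; inconclusive = mean inhibition reaches that limit but some replicates miss it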;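 note: 0% = plate neutral control median and 100% = total signal loss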
INS-1E GSIS act – GLuc luminescence reporter in INS-1E cells, primary screen for activators of glucose-dependent secretion of insulin | INS-1E GLuc reporter insulin secretion, 2-3 h | hit rate 0.61% among 370,000 | AID 743287 | activation, % at 16.6 µM;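 active = lowest replicate activation of at least 40%, so every replicate reaches that level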;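 note: 0% = median of neutral control wells and 100% = median of IBMX positive control wells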
dFosB activator – activators of mouse delta FosB homodimer | hit rate 0.99% among 340,000 | P13346 | purified delta FosB, TAMRA-CDK5 oligo fluorescence polarization; percent of positive-control signal above neutral wells | activation, % at 25 µM;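 active = mean activation above about 17%, with every replicate also reaching it, limit read from the data, passing the limit was not always enough; inconclusive = only one of the two conditions met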
Target sequence (P13346 whole entry, looked up): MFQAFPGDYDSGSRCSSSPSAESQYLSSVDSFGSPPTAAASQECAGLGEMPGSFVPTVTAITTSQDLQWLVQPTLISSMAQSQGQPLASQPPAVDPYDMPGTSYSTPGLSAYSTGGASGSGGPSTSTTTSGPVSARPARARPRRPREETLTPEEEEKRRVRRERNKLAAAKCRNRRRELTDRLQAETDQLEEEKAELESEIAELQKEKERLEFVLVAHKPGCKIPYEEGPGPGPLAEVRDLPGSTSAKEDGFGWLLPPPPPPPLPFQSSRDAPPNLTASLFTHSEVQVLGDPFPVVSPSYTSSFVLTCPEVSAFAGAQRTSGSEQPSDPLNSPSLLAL
RAD52 inh – blocks human RAD52 DNA annealing; recombinant RAD52 DNA annealing, FRET fluorescence; inhibition, % at 18.7 µM; hit rate 0.46% among 360,000;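 active = every replicate showing at least 50% inhibition; inconclusive = mean inhibition at least 50% but not in every replicate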
DENV2 CPE rescue – inhibitors of DENV2 cytopathic effect. DENV2-infected cells, cytopathic effect rescue, plate reader. CPE inhibition, % at 9.99 µM. hit rate 1.7% among 350,000; in the data active = CPE inhibition above about 20%, passing the limit was not always enough; inconclusive = no clear call, values can overlap the other calls; tested in BHK-21 cells;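 note: 0% = median of neutral control wells and 100% = median of positive control wells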
Active calls of the source: *; ? = inconclusive; . = not tested or not shown.

SMILES	RAD54 branch	AF4-AF9 inh	INS-1E GSIS act	dFosB activator	RAD52 inh	DENV2 CPE rescue
C[C@@H]1CCCCO[C@@H](CN(C)C(=O)Nc2ccc(C(F)(F)F)cc2)[C@@H](C)CN([C@H](C)CO)C(=O)c2cc(NS(=O)(=O)c3ccc(F)cc3)ccc2O1	.	-0.4	31.3	.	-31.0	6.7
COc1ccc(CNC(=O)C[C@H]2C[C@H]3c4cc(NC(=O)NC5CCCC5)ccc4O[C@H]3[C@@H](CO)O2)cc1	-0.2	-1.3	1.5	.	-1.6	4.3
C[C@H]1CN([C@@H](C)CO)C(=O)c2cc(C#CC(C)(C)O)cnc2O[C@H]1CN(C)Cc1cncnc1	6.3	-4.8	-5.1	.	-0.5	32.8*
O=C(Nc1cccc(Cl)c1)N1C[C@H]2[C@@H](c3ccccc31)[C@H](CO)N2C(=O)c1cccnc1	0.5	0.4	2.0	.	-7.7	?
COC(=O)[C@H]1[C@H](CO)[C@H]2Cn3c(ccc(/C=C/c4ccccc4)c3=O)[C@H]2N1CC1CCCCC1	-2.7	.	-5.5	.	.	.
COc1ccc(NC(=O)Nc2ccc3c(c2)C(=O)N([C@@H](C)CO)C[C@@H](C)[C@@H](CN(C)C(=O)Nc2ccc(OC)cc2)O3)cc1	-2.7	1.0	10.3	.	10.3	25.7*
C[C@H](CO)N1C[C@H](C)[C@@H](CN(C)Cc2ccc(Cl)c(Cl)c2)Oc2ccc(NC(=O)CCC(F)(F)F)cc2CC1=O	0.2	2.9	-31.3	.	14.0	-2.4
CCN1CCN(c2cc(C)c3cc(NC(=S)N(C)Cc4ccccc4)ccc3n2)CC1	17.8	16.5	-12.2	-3.0	23.1	17.5
COc1ccc2c3c([nH]c2c1)[C@@H](CO)N(CC1CCOCC1)CC31CN(C(=O)c2ccc(F)cc2)C1	.	-1.4	8.4	.	-45.8	-2.6
O=C(C1CC1)N1[C@H](CO)[C@H](c2ccccc2)C12CN(CCC(F)(F)F)C2	.	0.9	-0.1	.	-4.6	16.1
Cc1ccc(NC(=S)c2ccc3ccccc3n2)c(C)c1	6.8	-1.6	57.4*	-0.7	-12.8	-0.4
COc1ccccc1NC(=O)N[C@H]1CC[C@@H](CC(=O)N[C@H](C)c2ccccc2)O[C@@H]1CO	2.3	-3.0	-4.7	.	6.9	-2.2
CCOc1ccc(CCNC(=O)c2c(C)noc2C)cc1OCC	-5.7	1.1	5.7	5.6	-11.7	12.3
CC(=O)N1[C@H](CO)[C@H](c2ccc(C3=CCCC3)cc2)[C@@H]1CNC(=O)CC1CC1	.	-4.1	3.4	.	-38.7	-6.1
COc1ccc2c3c([nH]c2c1)[C@@H](CO)N(Cc1ccccc1Cl)CC31CN(C(=O)C2CC2)C1	.	-3.7	1.2	.	-15.7	23.2*
COC(=O)C[C@H]1CC[C@H]2[C@@H](COc3ccc(NC(=O)c4cncs4)cc3C(=O)N2C)O1	0.1	-2.4	7.5	.	2.5	-3.5
CC(C)(C)NC(=O)c1cccc(NC(=O)c2ccc3c(c2)C(=O)N(C(C)(C)C)C3=O)c1	3.3	4.7	-16.7	6.5	-0.4	44.0*
COc1ccc(-c2ccccc2)cc1NC(=O)[C@@H]1O[C@H](CO)[C@H](O)[C@H](O)[C@H]1O	5.5	1.6	-6.3	.	-6.0	32.0*
Cc1c(C(=O)N/N=C/c2c(O)ccc3ccccc23)nnn1-c1nonc1N	-7.1	-0.6	1.4	37.7*	-25.0	5.9
COc1ccc(C(=O)N2CCc3cc(OC)c(OC)cc3C2c2ccc(OC)c(OC)c2)cc1OC (stereo not drawn)	1.3	7.6	48.2*	-10.6	-11.6	5.9
CO[C@@H]1CN(C)C(=O)c2cc(NC(=O)c3ccccc3F)ccc2OC[C@H](C)N(CC2CC2)C[C@@H]1C	6.5	-1.1	-5.8	.	5.7	42.6*
Cc1noc(C)c1NC(=O)Nc1ccc2c(c1)C(=O)N([C@H](C)CO)C[C@@H](C)[C@@H](CN(C)CC1CCCCC1)OCCCC[C@H](C)O2	-0.1	0.9	10.1	.	4.0	?
COc1ccc(CCNS(=O)(=O)c2cc3c4c(c2)CCN4C(=O)CC3)cc1OC	.	-0.3	23.9	-1.0	-2.9	-6.5
C[C@H]1CN([C@@H](C)CO)C(=O)c2cc(C#Cc3cccc(F)c3)cnc2O[C@H]1CN(C)C(=O)C1CCC1	-1.2	-3.0	-7.2	.	20.3	-8.4
CCN(CC)c1ccc(/C=N/Nc2nc3ccccc3[nH]2)c(O)c1	11.6	.	.	31.7*	.	.
SMILES	RAD54 branch	AF4-AF9 inh	INS-1E GSIS act	dFosB activator	RAD52 inh	DENV2 CPE rescue
CCc1c(-c2cccc(Cl)c2)ncn1Cc1cccc(-c2ccccc2)c1	.	.	-5.8	.	21.8	22.2*
COc1ccc(-c2ccncc2)cc1OC	8.7	-4.9	107.4*	0.7	-7.1	-9.7
Cc1ccc(CN2C(=O)CSc3ccc(C(=O)NCCN4CCOCC4)cc32)cc1	-16.1	.	.	-6.5	.	.
CCOc1cc(OCC)cc(C(=O)Nc2cccnc2)c1	-0.8	.	40.9*	-14.8	-4.5	.
CC(C)NC(=O)Nc1ccc2c(c1)C(=O)N([C@@H](C)CO)C[C@H](C)[C@@H](CN(C)C(=O)Nc1ccc3c(c1)OCO3)O2	10.6	-3.3	17.4	.	-2.4	20.8*
CC(C)[C@H](C)NC(=O)N(C)C[C@H]1OCc2ccccc2-c2ccccc2C(=O)N([C@@H](C)CO)C[C@H]1C	.	.	10.8	.	.	.
CC(=O)N1N=C(c2ccc(C)o2)CC1c1ccc(Br)cc1 (stereo not drawn)	7.5	.	-3.4	-1.4	.	.
COC(=O)c1sc2ccccc2c1NC(=O)c1cccs1	8.4	1.5	58.3*	-12.5	-2.2	1.6
Cc1csc(NC(=O)CCn2c(=O)oc3ccc(Cl)cc32)n1	0.2	-2.7	-21.6	-1.3	5.2	7.3
O=C(NCc1ccccc1)C1=C[C@H](C2CCCCC2)C[C@H](OCc2ccc(CO)cc2)O1	9.0	-0.5	-23.8	-3.7	-5.2	-3.6
CCOc1cc(OCC)nc(S(C)(=O)=O)n1	.	.	48.7*	4.5	.	.
CCC(=O)N1C[C@@H]2[C@H](c3ccccc31)[C@@H](CO)N2C(=O)Nc1ccccc1	-2.7	-1.8	4.2	.	-12.2	.
O=C(c1ccc[nH]1)N1O[C@@H]2C=C[C@H]1C2	4.8	-1.6	17.6	-2.8	4.4	61.6*
C[C@@H]1CN([C@H](C)CO)C(=O)c2cccc(NS(=O)(=O)c3ccc(Cl)cc3)c2O[C@H]1CN(C)Cc1ccccc1	-7.9	2.4	5.7	.	-4.1	25.0*
C[C@@H]1CCCCO[C@H](CN(C)C(=O)c2ccccc2)[C@@H](C)CN([C@@H](C)CO)C(=O)c2cc(NC(=O)NC3CCCCC3)ccc2O1	-1.3	-1.1	-31.0	.	12.3	-8.5
COc1ccc(/C=N/NS(=O)(=O)c2ccccc2)cc1OC	-4.5	-4.1	71.4*	-9.2	-0.9	-0.7
CN(CCNC(=O)c1c[nH]c2c1ccc1ccccc12)CCNC(=O)c1c[nH]c2c1ccc1ccccc12	.	11.9	.	43.6*	-55.1	-5.9

From PubChem
